Records with an inconclusive call do not appear. Calls of active or inactive are those of the source. Unless noted, calls follow the shape of the dose curve; as a rule, active = well fitted curve in the direction sought with a large enough effect in the repeat runs; inconclusive = weak or mixed curves; inactive = no such curve, though single readings can be large; an effect the other way counts as inactive or inconclusive.
What was measured:
[1] = target: Retinoic acid receptor RXR-alpha (Homo sapiens) (UniProt P19793); assay: qHTS assay to identify small molecule agonists of the RXR signaling pathway (AID 1159527; calls by dose curve; also: nearly all actives have a fitted effect of over 35% in size)
Chain of Retinoic acid receptor RXR-alpha (Homo sapiens) (P19793 whole entry, looked up): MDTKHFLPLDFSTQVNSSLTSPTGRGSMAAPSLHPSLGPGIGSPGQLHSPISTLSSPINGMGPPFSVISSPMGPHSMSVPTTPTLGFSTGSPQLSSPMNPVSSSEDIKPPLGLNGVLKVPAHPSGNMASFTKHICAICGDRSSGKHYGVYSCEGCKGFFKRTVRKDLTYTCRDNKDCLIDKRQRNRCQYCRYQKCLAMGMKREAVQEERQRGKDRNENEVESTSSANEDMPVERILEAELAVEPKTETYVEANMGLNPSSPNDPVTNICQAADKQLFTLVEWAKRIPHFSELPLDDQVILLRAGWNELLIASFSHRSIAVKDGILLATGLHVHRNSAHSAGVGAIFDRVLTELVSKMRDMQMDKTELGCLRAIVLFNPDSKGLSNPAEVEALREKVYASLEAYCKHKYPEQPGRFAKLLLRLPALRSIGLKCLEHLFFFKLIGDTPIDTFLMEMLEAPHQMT
Summary of the method: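 Compounds in DMSO were added to RXR-alpha-UAS-bla HEK 293T cells kept in 2% charcoal-stripped serum, and incubated 16 hr at 37 C with 5% CO2. Reporter signal came from a 2 hr B/G FRET substrate step.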

[2] = qHTS assay to identify small molecule agonists of the RXR signaling pathway - cell viability counter screen (AID 1159529);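 also: HEK 293T cells carrying an RXR-alpha UAS beta-lactamase reporter; series mostly up to about 77 µM; nearly all actives have a fitted effect of over 50% in size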
Summary of the method: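 Counter screen: CellTiter-Glo luminescence. Cells: RXR-alpha-UAS-bla HEK 293T. Medium: 2% charcoal-stripped FBS. Treatment: 16 h, 37 C. Reagent incubation: 30 min, RT.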

[3] = qHTS assay to identify small molecule antagonists of the retinoid acid receptor (RAR) signaling pathway - cell viability counter screen (AID 1159551); also: nearly all actives have a fitted effect of over 35% in size
Summary of the method: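 Measured by luminescent ATP detection, viability reflects C3RL4 cells treated 6 h at 37 C with test chemicals in the presence of 1 uM (final) retinol.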

[4] = qHTS assay to identify small molecule antagonists of the retinoic acid receptor (RAR) signaling pathway (AID 1159552; also: nearly all actives have a fitted effect of over 50% in size)
Summary of the method: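 Antagonism of retinol-induced RARE reporter activity was measured in C3RL4 cells. Exposure to compounds and 1 uM final retinol lasted 6 hr at 37 C, with luminescence as endpoint.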

[5] = qHTS assay to identify small molecule agonists of the retinoic acid receptor (RAR) signaling pathway (AID 1159553)
Summary of the method: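 6 hr compound exposure (DMSO vehicle) of overnight-plated C3RL4 RARE-luc cells at 37 C; luminescence quantified after 30 min RT with luciferase reagent.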

[6] = qHTS assay to identify small molecule antagonists of the estrogen related receptor (ERR) signaling pathway from Tox21 library - cell viability counter screen (AID 1224834); also: nearly all actives have a fitted effect of over 30% in size
Summary of the method: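 Seeded ERR cells were rested 6 h at 37 C/5% CO2 before compounds, positive and negative controls or DMSO were added. Incubation continued for 17.5 h, and viability was then quantified by CellTiter-Fluor fluorescence.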

[7] = target: Luciferin 4-monooxygenase (Photinus pyralis) (UniProt P08659); assay: qHTS assay to identify small molecule inhibitors of firefly luciferase (AID 1224835); also: series mostly up to about 120 µM; nearly all actives have a fitted effect of over 25% in size
Chain of Luciferin 4-monooxygenase (Photinus pyralis) (P08659 whole entry, looked up): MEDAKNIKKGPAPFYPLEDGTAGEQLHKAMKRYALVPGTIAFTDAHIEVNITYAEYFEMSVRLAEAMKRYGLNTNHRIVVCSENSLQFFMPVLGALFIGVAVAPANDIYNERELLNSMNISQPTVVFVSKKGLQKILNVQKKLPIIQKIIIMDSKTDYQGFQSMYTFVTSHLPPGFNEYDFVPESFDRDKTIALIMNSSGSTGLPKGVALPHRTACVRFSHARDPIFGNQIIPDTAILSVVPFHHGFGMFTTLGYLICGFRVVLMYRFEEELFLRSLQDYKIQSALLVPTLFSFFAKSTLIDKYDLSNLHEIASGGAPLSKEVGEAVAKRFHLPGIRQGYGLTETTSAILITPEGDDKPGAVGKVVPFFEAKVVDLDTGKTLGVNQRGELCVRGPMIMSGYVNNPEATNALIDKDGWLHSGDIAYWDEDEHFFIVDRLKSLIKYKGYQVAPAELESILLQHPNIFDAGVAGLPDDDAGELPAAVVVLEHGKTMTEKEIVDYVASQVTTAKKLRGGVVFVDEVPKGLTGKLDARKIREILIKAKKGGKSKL
Summary of the method: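 Quantitative HTS format; KM concentrations of both substrates. Purified P. pyralis FLuc activity quantified from luminescence images.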

[8] = qHTS assay to identify small molecule agonists of the constitutive androstane receptor (CAR) signaling pathway - cell viability counter screen (AID 1224836); also: series mostly up to about 92 µM; nearly all actives have a fitted effect of over 45% in size
Summary of the method: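 Double-stable HepG2 hepatoma cells (hCAR plus CYP2B6-2.2kb) are treated for 23 h at 37 C with test compounds in 15-point concentration series. PK11195 at 0.75 uM final is co-added. Cell viability is quantified by CellTiter-Fluor.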

[9] = qHTS assay to identify small molecule antagonists of the constitutive androstane receptor (CAR) signaling pathway - cell viability counter screen (AID 1224837); also: series mostly up to about 92 µM; nearly all actives have a fitted effect of over 45% in size
Summary of the method: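 To flag cytotoxic false antagonists, HepG2 hCAR/CYP2B6-2.2kb cells were treated 23 hr with 15-concentration compound series and 50 nM CITCO at 37 C/5% CO2; CellTiter-Fluor fluorescence was the measured end point.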

[10] = target: Nuclear receptor subfamily 1 group I member 3 (Homo sapiens) (UniProt Q14994); assay: qHTS assay to identify small molecule antagonists of the constitutive androstane receptor (CAR) signaling pathway (AID 1224838);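 also: HepG2 cells stably expressing hCAR with CYP2B6 luciferase reporter stimulated by CITCO; nearly all actives have a fitted effect of over 40% in size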
Chain of Nuclear receptor subfamily 1 group I member 3 (Homo sapiens) (Q14994 whole entry, looked up): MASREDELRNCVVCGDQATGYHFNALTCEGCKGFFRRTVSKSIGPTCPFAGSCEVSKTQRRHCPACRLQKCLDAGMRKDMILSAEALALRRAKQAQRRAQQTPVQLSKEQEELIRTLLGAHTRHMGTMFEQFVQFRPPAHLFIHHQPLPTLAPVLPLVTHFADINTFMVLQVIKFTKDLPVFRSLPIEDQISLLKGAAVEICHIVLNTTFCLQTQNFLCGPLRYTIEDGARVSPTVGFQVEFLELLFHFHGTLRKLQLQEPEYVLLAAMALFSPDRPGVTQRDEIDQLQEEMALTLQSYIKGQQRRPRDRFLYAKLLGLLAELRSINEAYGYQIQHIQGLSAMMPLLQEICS
Summary of the method: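 Human hepatoma HepG2 cells expressing hCAR and a CYP2B6 promoter (2.2 kb) luciferase construct; compound titration (15 points) with 50 nM CITCO final, 24 h at 37 C/5% CO2; luminescence via ONE-Glo after 30 min at room temperature.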

[11] = target: Nuclear receptor subfamily 1 group I member 3 (Homo sapiens) (UniProt Q14994); assay: qHTS assay to identify small molecule agonists of the constitutive androstane receptor (CAR) signaling pathway (AID 1224839);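 also: HepG2 cells stably carrying human CAR and a CYP2B6 luciferase reporter; series mostly up to about 92 µM; nearly all actives have a fitted effect of over 15% in size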
Summary of the method: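 Readout: firefly luciferase luminescence via ONE-Glo. System: HepG2 double-stable for hCAR and CYP2B6-2.2kb. Conditions: 15-point compound titration, PK11195 at 0.75 uM final, 24 h incubation.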

[12] = qHTS assay to identify small molecule antagonists of the estrogen related receptor signaling pathway with the pleiotropic PPARgamma coactivator (PGC) from Tox21 10K library - cell viability counter screen (AID 1224840; active = well fitted cell-killing curve with a large enough effect in the repeat runs, not every such curve was filed as active; also: nearly all actives have a fitted effect of over 40% in size)
Summary of the method: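 Seeded PGC/ERR cells (2,000/well, 6 h, 37 C/5% CO2) get compound by pin tool; 17.5 h incubation at 37 C; CellTiter-Fluor added, 30 min, fluorescence measured.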

[13] = qHTS assay to identify small molecule antagonists of the estrogen related receptor signaling pathway with the pleiotropic PPARgamma coactivator (PGC) from Tox21 10K library (AID 1224841; call rule not given here; also: series mostly up to about 92 µM; actives are mostly falling curves and most rising ones were filed inactive; nearly all actives have a fitted effect of over 50% in size)
Summary of the method: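 Test chemicals dissolved in DMSO were applied to pre-incubated (6 h) PGC/ERR cells at 2,000 cells/well for an 18 h, 37 C treatment; reporter luminescence was then read using One-Glo.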

[14] = qHTS assay to identify small molecule agonists of the estrogen related receptor signaling pathway with the pleiotropic PPARgamma coactivator (PGC) from Tox21 10K library (AID 1224842); also: nearly all actives have a fitted effect of over 15% in size
Summary of the method: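 PGC/ERR reporter cells (NTP line) were seeded 2,000 per well, rested 6 h at 37 C/5% CO2, then pin-dosed with compounds in DMSO for 18 h at 37 C; luciferase read by One-Glo luminescence after 30 min at room temperature.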

[15] = qHTS assay to identify small molecule antagonists of the estrogen related receptor (ERR) signaling pathway - cell viability counter screen (AID 1224818); also: series mostly up to about 46 µM
Summary of the method: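 Compounds dissolved in DMSO were applied to ERR cells seeded at 2,000 per well 6 h earlier. Cell viability followed 17.5 h later via 30-min CellTiter-Fluor fluorescence.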

[16] = qHTS assay to identify small molecule antagonists of the estrogen related receptor (ERR) signaling pathway (AID 1224819;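 also: luminescence from an ERR-driven luciferase reporter measured with One-Glo reagent; series mostly up to about 46 µM; nearly all actives have a fitted effect of over 50% in size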)
Summary of the method: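 Compounds dissolved in DMSO were pin-transferred onto ERR cells that had been plated 6 h earlier, and cells were then incubated 18 h at 37 C; signal was luciferase luminescence via One-Glo.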

[17] = qHTS assay to identify small molecule agonists of the estrogen related receptor (ERR) signaling pathway (AID 1224820)
Summary of the method: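 Luminescence readout (One-Glo, 30 min RT) from NTP-supplied ERR cell line exposed to compounds for 18 h at 37 C. Cells seeded 2,000 per well and pre-incubated 6 h before pin-tool compound transfer.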

[18] = test system: estrogen-related receptor alpha (ERRalpha) with PGC-1alpha coactivator, human; assay: qHTS assay to identify small molecule antagonists of the estrogen related receptor signaling pathway with the pleiotropic PPARgamma coactivator (PGC) (AID 1224821; calls by dose curve)
Summary of the method: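 PGC/ERR reporter cells; 6 h pre-incubation 37 C/5% CO2; pin-tool compound in DMSO, 18 h 37 C; One-Glo added, 30 min RT; luminescence read. qHTS antagonist mode.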

[19] = qHTS assay to identify small molecule antagonists of the estrogen related receptor signaling pathway with the pleiotropic PPARgamma coactivator (PGC) cell viability counter screen (AID 1224822; also: series mostly up to about 46 µM)
Summary of the method: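 Counter screen for cell viability: PGC/ERR cells, 6 h pre-incubation after plating, 17.5 h compound exposure at 37 C, fluorescence from CellTiter-Fluor after 30 min.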

[20] = qHTS assay to identify small molecule agonists of the estrogen related receptor signaling pathway with the pleiotropic PPARgamma coactivator (PGC) (AID 1224823)
Summary of the method: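 Luminescence readout (One-Glo, 30 min RT) from PGC/ERR cell line treated 18 h at 37 C with pin-tool-delivered DMSO compound solutions; cells plated 6 h before dosing. Quantitative HTS format.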

Measured: Potency

CC[N+](=O)[O-]
not listed: [13] | [14] | [15] | [16] | [17] | [18] | [19] | [20]
inactive: all other assays above

CN(C)NC(=O)CCC(=O)O
not listed: [12] | [15] | [16] | [17] | [18] | [19] | [20]
inactive: all other assays above

CNC(=O)O/N=C(\SC)C(=O)N(C)C
not listed: [15] | [16] | [17] | [18] | [19] | [20]
inactive: all other assays above

CCOP(=S)(OCC)Oc1ccc([N+](=O)[O-])cc1
inactive: [1] | [2] | [3] | [4] | [5] | [6] | [7] | [8] | [9] | [10]

C=CC(=O)OCCCCCC(C)C
inactive: [1] | [2] | [3] | [4] | [5] | [6] | [7] | [8] | [9]

CN(C)C(=O)Nc1cccc(C(F)(F)F)c1
not listed: [13] | [14] | [15] | [16] | [17] | [18] | [19] | [20]
inactive: all other assays above

C/C=C/c1ccc2c(c1)OCO2
inactive: [1] | [2] | [3] | [4] | [5] | [6] | [7] | [8] | [9] | [10] | [11]

Cc1cc(Cl)ccc1OC(C)C(=O)O (centres undefined)
inactive: [1] | [2] | [3] | [4] | [5] | [6] | [7] | [8] | [9] | [11]

C=CCN=C=S
not listed: [15] | [16] | [17] | [18] | [19] | [20]
inactive: all other assays above

CNCC(O)c1ccc(O)cc1 (centres undefined)
not listed: [12]
inactive: all other assays above

— PubChem BioAssay (Tox21)
